Measured values published in PubChem BioAssay AID624037 (The Scripps Research Institute Molecular Screening Center, 2012).
Hit rate of the full screen: of about 360,000 compounds, about 700 (0.19%) were called active. Only a selection was taken, and actives are over-represented in it overall. Values without a mark were called inactive.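 Rule for the calls: active = activation above the run's mean over test compounds plus 3 SD (cut at about 23% in these data); inactive = the rest.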

These compounds were tested against Muscarinic acetylcholine receptor M5 (Homo sapiens) (UniProt P08912) (assay: human M5 muscarinic receptor agonists, primary screen, CHO-K1 cells, Fluo-8 calcium fluorescence (AID 624037;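 note: signal is peak over basal fluorescence ratio across the kinetic read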)). Settings: CHO-K1 hM5 cells, at 3 µM, active compounds read high, 0% DMSO wells, 100% maximal acetylcholine response.
Sequence of Muscarinic acetylcholine receptor M5 (Homo sapiens) (P08912 whole entry, looked up): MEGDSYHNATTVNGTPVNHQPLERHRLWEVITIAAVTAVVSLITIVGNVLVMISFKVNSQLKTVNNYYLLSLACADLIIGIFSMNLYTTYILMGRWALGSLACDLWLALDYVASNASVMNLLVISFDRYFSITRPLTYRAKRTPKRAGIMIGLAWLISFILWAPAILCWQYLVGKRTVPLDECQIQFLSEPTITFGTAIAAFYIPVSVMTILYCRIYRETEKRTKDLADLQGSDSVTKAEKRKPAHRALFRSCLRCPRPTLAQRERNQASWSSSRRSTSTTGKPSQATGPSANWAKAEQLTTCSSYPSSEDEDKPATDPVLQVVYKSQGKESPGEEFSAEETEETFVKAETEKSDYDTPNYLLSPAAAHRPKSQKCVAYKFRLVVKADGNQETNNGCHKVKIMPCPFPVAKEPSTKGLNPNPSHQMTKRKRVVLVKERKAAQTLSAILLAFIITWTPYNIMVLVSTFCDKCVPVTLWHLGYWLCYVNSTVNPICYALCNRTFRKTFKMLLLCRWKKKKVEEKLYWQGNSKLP

Point of comparison: `CCOC(=O)[C@]12CCCC=C1N(CCC1=CCCCC1)C(=O)[C@H](CC(=O)N1CCCCC1)C2`, activation 2.91%. Against it:
- CC(C)C[C@H]1CNC(=S)N1C[C@H]1CCCN1C[C@H](Cc1ccc(O)cc1)N1C[C@H](Cc2ccc(O)cc2)N(CC2CCCCC2)C1=S — lower, -1.54%
- N#CC1(NC(=O)COC(=O)CCN=C2NS(=O)(=O)c3ccccc32)CCCCC1 — lower, -5.2%
- Cc1ccccc1C(=O)NCCN=C1NS(=O)(=O)c2ccccc21 — lower, -1.12%
- O=C(Cc1c(Cl)cccc1Cl)NC1CC1 — lower, -4.03%
- Cc1ccc(C(=O)N(CC(=O)NC2CCCC2)c2ccc(F)cc2)s1 — lower, -2.46%
- COc1cccc(C(=O)NNC(=O)/C=C/c2ccccc2)c1 — lower, -2.95%
- Cc1cc(C)c2c(c1)cc(C)c1nnc(SCC(=O)Nc3cc(C)on3)n12 — higher, 3.15%
- O=C(CN(C(=O)CCC(=O)Nc1nccs1)c1ccc(F)cc1)NCc1ccc2c(c1)OCO2 — lower, -1.79%
- Cc1nccn1CCCNC(=O)CC1C(=O)NCCN1Cc1ccc(Cl)c(F)c1 (configuration not stated) — lower, -2.66%
- CC(=O)C[C@@H]1OC[C@H](CO)N1S(=O)(=O)c1ccc(C)cc1 — higher, 4.39%
- O=C(COC(=O)Cc1ccc(Br)cc1)Nc1ccc(N2CCOCC2)cc1 — higher, 4.95%
- CC(C)[C@H](NC(=O)N1CC(=O)Nc2ccccc21)C(=O)N[C@@H](Cc1c[nH]c2ccccc12)C(=O)O — lower, 1.96%
- Cc1cccc(C)c1NC(=O)CNC(=O)Cc1ccc(Br)cc1 — lower, -2.94%
- CCOc1ccc(CNC(=O)CCC(=O)N2CCSc3ccccc32)cc1 — higher, 3.47%
- CCn1cc(C(=O)NCC2COc3ccccc3O2)c2cc(OC)c(OC)cc2c1=O (configuration not stated) — lower, 1.23%
- O=C1C(=O)N(c2ccccc2)c2ccccc21 — higher, 15.5%
- CCC(=O)c1ccc(OCC(=O)N(CC)CC2COc3ccccc3O2)cc1 (configuration not stated) — lower, -1.18%
- O=C(Cn1nc(Cc2cccnc2)c2ccccc2c1=O)NCC1COc2ccccc2O1 (configuration not stated) — lower, 1.51%
- Cc1ccc2c(c1)C(O)(CC(=O)c1cccc(-n3cccc3)c1)C(=O)N2 (configuration not stated) — higher, 3.01%
- Cc1cccc(N=C2NC(=O)CS2)c1C — lower, 2.4%
- O=c1[nH]oc(O)c1-c1ncc(C(F)(F)F)cc1Cl — lower, -1.47%
- COc1ccc(NS(=O)(=O)c2ccc(C)c(C(=O)NNC(=O)c3csc(N4CCOCC4)n3)c2)cc1 — lower, -2.51%
- CC1CN(c2cc(=O)n(Cc3ccc(F)cc3)c(=O)[nH]2)CC(C)O1 (configuration not stated) — lower, 1.48%
- O=C1C(Sc2cccc(F)c2)=C[C@@]2(O)CC[C@@H](O)[C@]1(Sc1cccc(F)c1)[C@H]2O — lower, -1.89%
- CC12CN3CC(C)(CN(C1)C3c1ccc(Cl)cc1Cl)C2=O (configuration not stated) — lower, 0.42%
- CCC(C)C1(C2CCCC2)NC(=O)NC1=O (configuration not stated) — lower, -2.24%
- Cc1ccsc1C1C(C#N)=C(N)OC2=C1C(=O)CC(C)(C)C2 (configuration not stated) — lower, -3.66%
- CCOC(=O)c1cnc(SC)nc1Sc1ccc(Cl)cc1Cl — lower, -3.12%
- O=C(Cn1nc(Cc2cccnc2)c2ccccc2c1=O)NCC1CCCO1 (configuration not stated) — lower, 1.65%
- COC(=O)c1ccc(OC(=O)c2nn(C)cc2Cl)c(OC)c1 — lower, -3.16%
- CCN(CC)CCCNC(=O)c1ccc2c(=O)n(Cc3ccc4c(c3)OCO4)c(=S)[nH]c2c1 — lower, -16.7%
- COC(=O)[C@]12CCCCC=C1N(CCC1=CCCCC1)C(=O)[C@H](CC(=O)N1CCSCC1)C2 — lower, 0.77%
- COc1cc(NC(=S)NCCSc2ccc(C)cc2)cc(OC)c1 — lower, 0.65%
- CCCCCCCCNS(=O)(=O)CCNC1CCCCC1 — lower, 2.22%
- CCn1c(-c2ccoc2C)n[nH]c1=S — lower, -2.69%
- CC(=O)OCCC(C)C — lower, 1.99%
- CCCCOC(=O)Nc1nccs1 — lower, 1.28%
- COc1ccc(C(=O)NC(Cc2ccc(OC(=O)c3ccc(OC)cc3)cc2)C(=O)O)cc1 (configuration not stated) — lower, 0.61%
- Cc1ccsc1C(=O)NNC(=O)COc1ccc(Br)cc1 — lower, 2.78%
- Cc1ccc(O)c(/C=N/NC(=O)COc2ccc3c(C)cc(=O)oc3c2)c1 — lower, -0.84%
- Cc1ccc(S(=O)(=O)N2CCCC2CO)cc1 (configuration not stated) — lower, 1.95%
- CC1(C)OC(=O)C2=C(CC(c3ccccc3)OC2CCc2ccccc2)O1 (configuration not stated) — lower, -0.45%
- CCCCCCSc1nsc(N)n1 — lower, -2.92%
- O=C(NCCN=C1NS(=O)(=O)c2ccccc21)c1ccc(S(=O)(=O)N2CCOCC2)cc1 — lower, -1.87%
- Cc1ccccc1N(C(=O)Cc1cccs1)C(C(=O)NC1CCCCC1)c1cn(C)nc1C (configuration not stated) — lower, -1.99%
- O=C(O)CC/C(=N\NC(=O)c1ccc(F)cc1)c1ccc(Br)cc1 — lower, -1.22%
- COc1ccc(COC(=O)c2ccc(Cl)c(S(=O)(=O)N3CCOCC3)c2)cc1F — lower, -0.05%
- CC1CCN(S(=O)(=O)c2ccc3ncn(CC(=O)N(C)C4CCCCC4)c(=O)c3c2)CC1 — lower, -0.64%
- CC(=O)Nc1ccc(S(=O)(=O)N(C)c2ccc(OCC(=O)OCC(=O)N3CCCCC3)cc2)cc1 — lower, 0.4%
- COc1ccc(CN(C)C(=S)Nc2ccc(Cl)cc2Cl)cc1 — lower, -4.4%
- O=C(CCS(=O)(=O)c1cccc2nonc12)NCCc1ccccc1Cl — lower, -0.36%
- Cc1nc(C)c2c(c1C(F)(F)F)-c1ccccc1C2(F)F — lower, -0.42%
- COc1ccc(-c2onc(C)c2-c2ccc3c(c2)OCCO3)c(O)c1 — higher, 12.5%
- COc1ccc(CCN2C(=O)c3[nH]nc(-c4ccccc4O)c3C2c2ccc(C)cc2)cc1OC (configuration not stated) — lower, -2.41%
- O=C(NCC12CC3CC(C1)CC(CNC(=O)N1CCCC1)(C3)C2)N1CCCC1 — higher, 2.96%
- COCCNc1ccc(-c2n[nH]c(=O)c3ccccc23)cc1[N+](=O)[O-] — lower, -2.62%
- CCCCC(=O)N1CC2(C)CN(C(=O)CCCC)CC(C)(C1)C2=O — lower, 1.44%
- O=C(COc1ccc([N+](=O)[O-])cc1Cl)Nn1cnnc1 — lower, -0.29%
- COc1ccc(C(C[N+](=O)[O-])n2nc(C)cc2C)cc1 (configuration not stated) — lower, 1.97%
- Cc1cc(NC(=O)Nc2ccccc2[N+](=O)[O-])no1 — lower, -2.19%
- CN(C)c1ccc(C(CNC(=O)c2ccc(F)cc2)c2c[nH]c3ccccc23)cc1 (configuration not stated) — lower, -4.52%
- Cc1cc(=O)oc2c3c(cc(OCC(=O)NCCC(=O)N[C@@H](C)C(=O)O)c12)OC(C)(C)CC3 — lower, -2.41%
- C[C@@H]1CN([C@H](C)CO)S(=O)(=O)c2ccc(C#CC3CCCCC3)cc2O[C@H]1CN(C)C(=O)Cc1ccncc1 — lower, 1.87%
- Cn1nc(N)c2ncc(C(Cl)(Cl)Cl)nc21 — lower, -0.27%
- CCC1CCCCN1S(=O)(=O)Cc1ccccc1Cl (configuration not stated) — lower, -4.8%
- CCCS(=O)(=O)N1CCN(C(=O)c2cccs2)CC1 — lower, 2.49%
- COc1ccccc1/C=C/CN1CCC(CO)(Cc2ccccc2)CC1 — lower, 0.17%
- O=C(Cn1cnc2c(OCc3ccccc3)ncnc21)NCc1nc2ccccc2[nH]1 — lower, -0.16%
- CCCC(C)C(=O)Nc1ccc(NC(C)=O)cc1 (configuration not stated) — lower, 0.87%
- Cc1ccc(NC(=O)C(C)c2cccc(C(=O)c3ccccc3)c2)cc1 (configuration not stated) — higher, 5.38%
- CCOC(=O)c1sc(NC(=O)CSc2nc(C)cc(C(F)(F)F)n2)c(C#N)c1C — lower, -3.97%
- Clc1ccc(C2=CSC3=Nc4cccc5cccc(c45)N23)cc1 — lower, -0.82%
- COc1ccc(OCCCn2cccc2/C=C2/C(=N)N3OC(C)=CC3=NC2=O)cc1 — lower, 0.09%
- CC(C)CCN1CCN(Cc2cn[nH]c2C2CCCCC2)CC1CCO (configuration not stated) — lower, -10.3%
- CCOCCCNC(=O)c1ccc(CS(=O)(=O)c2cccc(C(F)(F)F)c2)o1 — lower, -2.51%
- Cc1cc(OCC(=O)N(C)c2c(N)n(Cc3ccccc3)c(=O)[nH]c2=O)c(C(C)C)cc1Cl — lower, -1.72%
- Cn1c(=O)[nH]c(=O)c2c1[nH]c(=S)n2Cc1ccccc1 — lower, -2.82%
- O=C(COc1ccc(F)cc1)N(CC1=CCS(=O)(=O)C1)c1ccccc1 — lower, -3.65%

For `O=C(CCCN=C1NS(=O)(=O)c2ccccc21)OCC(=O)c1ccc(F)c(F)c1`, the activation was 37.2% (active).
For `O=C(/C=C(O)/C=C/c1ccc(O)cc1)/C=C/c1ccc(O)cc1`, the activation was 156% (active).
`c1ccc(C(=NNc2nc3ccccc3s2)c2ccccn2)cc1` was tested, and the activation was 58.8% (active).
In the case of `O=C1C(=O)N(CC2COc3ccccc3O2)c2ccccc21` (configuration not stated), the activation is reported as 26.9% (active).
In the case of `c1ccc2c(c1)OCC(CNc1ncnc3nc[nH]c13)O2` (configuration not stated), the activation is reported as 108% (active).
In the case of `CCOC(=O)N1CCN(C(=O)C[C@@H]2C[C@@]3(C(=O)OC)CCCCC=C3N(CCC3=CCCCC3)C2=O)CC1`, the activation is reported as 24% (active).
With `CC(=O)OC(C)C[N+](C)(C)C` (configuration not stated) the activation was 99.8% (active).
`CC(C[N+](C)(C)C)OC(N)=O` (configuration not stated) was tested, and the activation was 96.3% (active).
With `Cc1ccc(O)c(NC(=S)NC(=O)COc2ccc(Br)cc2)c1` the activation was 31.2% (active).
`COc1ccc(-c2n[nH]c(C)c2-c2ccc(OC)c(OC)c2)c(O)c1` was tested, and the activation was 29.1% (active).
With `CCC(C(=O)Nc1ccc(C(C)C)cc1)c1ccccc1` (configuration not stated) the activation was 35.8% (active).
For `CC1=CC2=NC(=O)/C(=C/c3coc4ccccc4c3=O)C(=N)N2O1`, the activation was 38.9% (active).
With `Cc1cc2nc3c(=O)n(Cc4ccccc4)c(=O)[nH]c3nc2cc1N` the activation was 86.1% (active).
